Screening results: PubChem, SRMLSC
Hits are enriched below; roughly 6.3% of the tested compounds scored in any of these assays.
Fluor 339 460 = intrinsic fluorescence of library compounds, ex339/em460 – biochemical, MLSMR library, data from DPM-DC assay, artefact control, profiling panel; compound autofluorescence, ex339/em460 nm, NADH buffer; hits give high values; 1 = no-compound wells, NADH background; fluorescence fold increase at 10 µM; actives 5.5% (n = 65,000); AID 709, 2007;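 active means at 10 µM, mean starting fluorescence two-fold or more over control wells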;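 further: signal is the first read of a kinetic run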
MK inhibit = S. pneumoniae MK inhibitors, primary screen, biochemical, PK/LDH-coupled NADH absorbance. mevalonate kinase [Streptococcus pneumoniae D39]. purified MK, PK/LDH-coupled NADH absorbance 340 nm. inhibition, % at 10 µM. actives 0.48% (n = 65,000);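 active means ranked among the strongest by inhibition in the single 10 µM screen, a fixed top-ranked set picked for dose follow-up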
NADH enzymes = inhibitors of PK/LDH coupling enzymes, profiling panel, artefact control, biochemical, MLSMR library | actives 0.02% (n = 65,000) | IC50, µM (top dose mostly 10 µM), for the others: at the highest dose inhibition | coupled PK/LDH NADH assays, four targets;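 active means single-dose screening hits from any of four coupled enzyme assays that gave an IC50 when retested across doses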;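 further: the DPM-DC format reads NADH fluorescence rather than 340 nm absorbance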
Spn PMK inh = S. pneumoniae PMK inhibitors, primary screen, biochemical, mevalonate pathway, pilot trial included; purified PMK, PK/LDH-coupled NADH absorbance 340 nm; inhibition, % at 10 µM; actives 0.49% (n = 65,000);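 active means top-ranked compounds by inhibition in the single 10 µM screen, taking a fixed number of the strongest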;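 further: 0% = full reaction with DMSO carrier and 100% = background rate without enzyme reaction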
A340 absorber = compound light absorbance at 340 nm, profiling panel, artefact control, biochemical, MLSMR library, data from PS, PMK, MK assays; compound absorbance at 340 nm, fold over control; 65,000 tested, under 10 active; AID 708, 2007; fold change at 10 µM;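 active means at 10 µM dose, initial 340 nm absorbance at least 2 fold that of control wells; inactive means change under 2 fold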;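 further: initial absorbance extrapolated from kinetic A340 decline of NADH oxidation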
DPM-DC inhibit = S. pneumoniae DPM-DC inhibitors, primary screen, biochemical, PK/LDH-coupled NADH fluorescence; purified DPM-DC; calls only at 10 µM; actives 0.49% (n = 65,000); AID 556, 2006;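 active means the 320 compounds with the highest percent inhibition in the single-dose primary screen, excluding strongly autofluorescent ones, cut at about 32% in these data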;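 further: kinetic rate of NADH fluorescence loss reporting ADP formed by the decarboxylase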
* hit, by the source's call; i = inactive; nt = not tested or not shown; + = active, no number.

SMILES	Fluor 339 460	MK inhibit	NADH enzymes	Spn PMK inh	A340 absorber	DPM-DC inhibit
Cc1nn(-c2ccccc2)c2sc(C(=O)OC3CCOC3=O)cc12 (stereo not given)	5*	6	10%	13	1.1	nt
Cc1ccc2cc(C#N)c(N3CCCN(C(=O)C4CCCO4)CC3)nc2c1C (stereo not given)	2.4*	7	11%	10	0.99	i
Cc1cc(C)n2nc(SC3CCCCN(C(=O)c4ccc(F)cc4)C3=O)nc2n1 (stereo not given)	1	0	2%	5	0.99	i
O=C(C(Cc1ccccc1)n1cccc1)N1CCCCCC1 (stereo not given)	1.1	2	2%	4	0.99	i
Nc1ccc(O)cc1C(=O)OCC(=O)C12CC3CC(CC(C3)C1)C2	2.1*	0	5%	9	1	nt
O=S(=O)(c1cccc(-c2cn3cccnc3n2)c1)N1CCOCC1	3.8*	11	13%	14	1.1	nt
Clc1ccc(COc2ccccn2)c(Cl)c1	1.1	0	0%	0	1.1	i
Cc1cccn2c(=O)c(C=NCc3ccccc3)c(NCCO)nc12	3.6*	12	16%	9	1.1	i
CSc1nc2ccc(NS(=O)(=O)c3ccc4c(c3)OCCO4)cc2s1	1.1	5	6%	5	0.98	i
COC(=O)c1[nH]c2cccc(OC)c2c1NC(=O)CCN1CC(C)CC(C)C1 (stereo not given)	2.7*	9	13%	9	1.1	i
Cc1ccc2[nH]c3c(c2c1)CCc1cn[nH]c1-3	1.8	3	6%	12	0.99	i
CCOc1ccc2oc(-c3ccccc3)c(C(=O)O)c2c1	3.9*	5	8%	11	1.1	nt
O=C1C2ON(c3ccc(Cl)cc3)C(c3ccco3)C2C(=O)N1c1ccccc1 (stereo not given)	1	0	2%	0	1	i
CC(CN1CCCCC1)OC(=O)c1ccc(Cl)cc1 (stereo not given)	1.1	9	3%	1	1	i
COC(=O)c1ccc(C2C(C#N)=C(C)NC3=C2C(=O)CC(C)(C)C3)cc1 (stereo not given)	4.7*	5	4%	3	1	nt
CCCc1cc(=O)[nH]c(SCC(=O)c2cc(C)n(C(C)COC)c2C)n1 (stereo not given)	1.1	10	8%	13	1	i
Cc1ccc(-c2nc3c(=O)n(C)c4ccccc4c3o2)cc1	4.7*	3	5%	7	1	nt
COc1ccc(-c2cc(C(=O)Nc3ccccc3SC)no2)cc1OC	2.2*	3	5%	10	1.1	i
COc1ccc(-c2nc(C#N)c(NCCc3ccccc3)o2)cc1OC	3.9*	12	12%	11	1.1	nt
CCOCC(=O)Nc1c(C(=O)Nc2ccccc2OC)oc2ccccc12	5.1*	0	2%	3	1.1	nt
CCC(C)NC(=O)c1c(N)n(/N=C/c2ccccn2)c2nc3ccccc3nc12 (stereo not given)	1.9	0	8%	2	1.1	i
C=CCn1c(=NC(=O)C2CC2)sc2cc(NC(C)=O)ccc21	2.1*	10	16%	21	1.1	nt
CN1CC(=O)NC1=NC(=O)c1cc(F)c(F)cc1Cl	1.1	0	8%	23	1	i
C=CCN(CC=C)c1nc2ccccc2nc1C(C#N)C(=O)OCCOC (stereo not given)	2.2*	5	10%	7	1	i
O=C(CC(Sc1ccccc1)c1cccs1)c1ccco1 (stereo not given)	1.2	3	8%	11	1.1	i
SMILES	Fluor 339 460	MK inhibit	NADH enzymes	Spn PMK inh	A340 absorber	DPM-DC inhibit
Cc1cccn2cc(-c3ccc(S(=O)(=O)N4CCOCC4)cc3)nc12	2.2*	4	2%	0	1.1	nt
COc1ccc(OCC(O)Cn2c(Nc3cccc(C)c3)nc3c2c(=O)n(C)c(=O)n3C)cc1 (stereo not given)	1.1	0	4%	11	0.98	i
Cc1cccc(NC(=O)C2CCN(c3nccc(C)n3)CC2)c1	1.5	0	6%	8	1.1	i
O=C1c2ccccc2N2C(=O)c3ccccc3C2N1Cc1ccco1 (stereo not given)	1.1	6	3%	0	1	i
CCOC(=O)c1sc(NC(=O)c2ccc(CC)s2)nc1C	3.3*	0	2%	3	1.1	nt
COc1ccc(CCn2c(=N)c(C(=O)NCc3ccco3)cc3c(=O)n4ccccc4nc32)cc1	1.2	4	4%	7	1	i
CCOC(=O)c1sc(NCCNc2nc(C)c(C(=O)OCC)s2)nc1C	1.1	2	1%	2	1.1	i
Cn1c(=O)c2nc(NCc3ccccc3)cnc2n(C)c1=O	3.9*	5	13%	14	0.99	i
COC(=O)C1=C(C)NC(C)=C(C(=O)OC)C1c1ccc(NC(C)=O)cc1	2.1*	1	11%	9	1.1	i
CC(=O)Oc1ccc2c(C)cc(=O)[nH]c2c1	1.6	0	6%	10	1	i
COC(=O)c1cc2c(C)nn(-c3ccccc3)c2s1	1.6	11	6%	7	1	i
COc1ccc2nc(C)c3c(c2c1)OC(C)C3 (stereo not given)	1.7	3	2%	0	1.1	i
CCC(=O)N(Cc1cc2cc(OC)ccc2[nH]c1=O)c1ccc(C)cc1C	3.1*	6	10%	15	1	i
CC12CCC(c3c(C(=O)Nc4nccs4)nn(-c4ccccc4)c31)C2(C)C (stereo not given)	1.1	6	8%	17	0.99	i
Nc1ccc(C(=O)c2ccccc2C(=O)O)cc1Cl	1.1	11	6%	7	0.98	i
CCOC(=O)C(NC(=O)CC)(Nc1cc(C)on1)C(F)(F)F (stereo not given)	1.1	13	7%	7	1	i
CCOc1cc2[nH]c(=O)n(CC3CCC(C(=O)NC(C)CC)CC3)c(=O)c2cc1OCC (stereo not given)	2.7*	2	5%	0	1.1	i
O=C(CN1C(=O)C2C3C=CC(C3)C2C1=O)Nc1ccc2nccnc2c1 (stereo not given)	2.1*	9	10%	10	1.1	nt
CC(=O)NCCCc1c[nH]c2ccc(Cl)cc12	1.2	4	2%	3	1	i
COc1ccc(CNC(=O)c2cc3c(=O)n4ccccc4nc3n(Cc3ccco3)c2=N)cc1	1.3	1	2%	5	0.99	i
Cc1sc2ncnc(SCC(=O)NC(=O)NCc3ccco3)c2c1C	1.1	0	4%	13	1	i
N=c1c(C(=O)NCc2ccco2)cc2c(=O)n3ccccc3nc2n1Cc1ccccc1	2.4*	12	17%	16	1	i
CCOC(=O)N1CCN(S(=O)(=O)c2ccc3[nH]cc(C(=O)O)c(=O)c3c2)CC1	2.4*	3	10%	17	1.1	i
CCOC(=O)c1oc2nc(C(C)C)c3c(c2c1N)CCC3	3.8*	7	10%	13	1.1	nt
